Shown are actives, neighbours in structure and some others; about 11% of the full set was active somewhere.
G9a block – qHTS Assay for Inhibitors of Histone Lysine Methyltransferase G9a; AID 504332, 2011; 350,000 tested, 8.8% active; G9a H3K9 monomethylation, AlphaScreen, 2 h; Potency, µM (highest dose often 102 µM), most hits filed as inhibitors; note: nearly all actives have a fitted effect of over 75% in size
Target sequence (Q96KQ7 913-1193 limits assumed): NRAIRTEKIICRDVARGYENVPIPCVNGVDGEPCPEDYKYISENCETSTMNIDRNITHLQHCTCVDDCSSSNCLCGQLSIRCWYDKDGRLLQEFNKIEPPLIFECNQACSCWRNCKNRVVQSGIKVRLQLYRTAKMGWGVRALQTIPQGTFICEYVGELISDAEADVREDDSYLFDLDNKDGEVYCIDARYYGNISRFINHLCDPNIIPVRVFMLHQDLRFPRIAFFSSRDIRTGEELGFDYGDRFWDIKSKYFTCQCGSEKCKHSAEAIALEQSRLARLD
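Readings reflect AlphaScreen signal from monomethyl-H3K9 antibody detection. HMT at 20 nM; substrate b-H3K9 500 nM; cofactor SAM 20 uM; 2 h RT reaction; compounds tested as titrations in qHTS with 15 min preincubation.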
JMJD2A Tudor inh – qHTS Assay for Inhibitors of JMJD2A-Tudor Domain | Lysine-specific demethylase 4A (Homo sapiens), O75164 | AlphaScreen JMJD2A-Tudor / H3K4me3 peptide binding | 390,000 tested, 4.4% active | Potency, µM (titrated, usually from 114 µM), usual class: inhibitors; note: nearly all actives have a fitted effect of over 50% in size
L3MBTL1 block – qHTS Assay for the Inhibitors of L3MBTL1; Lethal(3)malignant brain tumor-like protein 1 (Homo sapiens), Q9Y468; Potency, µM (top dose mostly 57.1 µM), actives largely listed as inhibitors; 230,000 tested, 0.66% active; AlphaScreen L3MBTL1–H3K9me1 peptide binding; AID 485360, 2010; note: nearly all actives have a fitted effect of over 60% in size
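L3MBTL1 (50 nM) pre-complexed 30 min with biotinylated H3(1-15)K9me1 peptide (75 nM), then compounds added for 30 min at room temperature; AlphaScreen streptavidin donor/nickel chelate acceptor beads (10 ug/mL final) read after 30 min dark incubation.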
BAZ2B block – qHTS Assay for Inhibitors of BAZ2B; 360,000 tested, 4.4% active; AID 504333, 2011; Bromodomain adjacent to zinc finger domain protein 2B (Homo sapiens), Q9UIF8; Potency, µM (top dose mostly 114 µM), usual class: inhibitors; AlphaScreen BAZ2B-H3K14Ac peptide displacement; note: nearly all actives have a fitted effect of over 60% in size
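Complex of BAZ2B and biotin-H3K14Ac (50 nM apiece) forms over 30 min at RT, then faces library compounds up to 110 uM for another 30 min; AlphaScreen beads added, 20 min dark incubation, luminescence read.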
HP1b chromo inh – HTS for Inhibitors of HP1-beta Chromodomain Interactions with Methylated Histone Tails; Chromobox protein homolog 1 (Homo sapiens), P83916; 390,000 tested, 0.56% active; AlphaScreen HP1-beta / biotin-H3K9me3 peptide binding; Potency, µM (highest dose often 114 µM), hits mostly inhibitors; note: nearly all actives have a fitted effect of over 70% in size
Target sequence (P83916 whole entry, looked up): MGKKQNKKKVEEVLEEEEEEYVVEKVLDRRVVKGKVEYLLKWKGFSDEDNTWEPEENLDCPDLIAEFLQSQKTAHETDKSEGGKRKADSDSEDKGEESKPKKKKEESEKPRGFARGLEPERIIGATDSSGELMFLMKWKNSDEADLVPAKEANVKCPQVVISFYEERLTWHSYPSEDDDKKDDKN
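HP1-beta protein (50 nM final) preincubated 30 min at room temperature with biotinylated H3(1-18)K9me3 peptide (50 nM) in PBS pH 7.4, 0.01% Tween-20, then compound added for 30 min. AlphaScreen streptavidin donor/nickel chelate acceptor beads (10 ug/mL final), 30 min dark, luminescence read.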
Hits are given with their value; i = inactive; ? = inconclusive; nt = no result given; [ ] = remark or other dose. Calls come from the whole dose curve; as a rule, active = well fitted inhibition curve with a large enough effect; inconclusive = small, poorly fitted or top-dose-only effect; inactive = no such curve, though single readings can be large or run the other way.

SMILES	G9a block	JMJD2A Tudor inh	L3MBTL1 block	BAZ2B block	HP1b chromo inh
COc1cc2c(cc1OC)C(/C(C#N)=N\O)=NC(C)(C)C2	11.2µM	i	i	i	i
CCC(CO)NC(=O)C(=O)Nc1c2c(nn1-c1ccc(F)cc1)CSC2 (centres undefined)	?	i	nt	i	i
O=C(Nc1ccc(Cl)cc1)Nc1ccc2c(c1)N1CCN=C1S2	31.6µM	i	i	i	i
CCOC(=O)c1[nH]nc(-c2cc(CC)c(O)cc2O)c1-c1cscn1	nt	89µM	i	?	i
CN(c1ccccc1)S(=O)(=O)c1ccc(C(=O)OCC(=O)NCc2ccco2)cc1	?	?	nt	?	i
C/C(CC(C)C)=N\NS(=O)(=O)c1ccc(C)c([N+](=O)[O-])c1	32µM	?	i	i	i
COc1ccc2nc3ccccc3nc2c1N	1µM	40µM	?	28µM	40µM
Cc1noc(C)c1-c1cc(NC2CCNCC2)ncn1	i[0.501 µM]	nt	nt	nt	nt
CC(=O)c1sc(NCc2ccccc2)nc1C	71µM	i	nt	?	i
COc1ccc(N2CCN(C(=O)c3cccn3-c3nnc(N4CCCC4)s3)CC2)cc1	?	i	nt	?	i
CCCOc1ccc(/C=N/Nc2ccc(C(=O)O)cc2)c(OCCC)c1	40µM	?	i	?	i
Cc1ccc(S(=O)(=O)NCCSc2nnc(N)s2)cc1	13µM	i	i[11.4 µM]	i	i
CCC(/C=C1\Sc2ccc(OC)cc2N1CC)=C\c1sc2ccc(OC)cc2[n+]1CCCS(=O)(=O)[O-]	20µM	?	nt	22.4µM	i
COCCCn1c(O)c(/C=C2\N=C(C#N)C(=Nc3ccc(C)cc3)O2)sc1=S	?	?	i	10µM	?
Clc1ccc(Nc2nc(C3CC3)cs2)cc1	39.8µM	i	nt	i	i
CCc1ccc(-c2ccc(C(=O)O)cc2)nc1	i	i	i	i	i
CCc1cccc(NC(=O)c2ccc(CNS(=O)(=O)c3ccc4c(c3)C(C)(C)C(=O)N4C)cc2)c1	i	i	nt	i	i
Nc1ccc(S(=O)(=O)NC2(C(F)(F)F)NC(=O)N(c3cccc(Cl)c3)C2=O)cc1 (centres undefined)	i	i	nt	i	i
CC(C)C[C@@H]1NC(=O)[C@H](Cc2ccc(O)cc2)NC(=O)[C@H](CCC(N)=O)NC(=O)c2cc([N+](=O)[O-])cc(I)c2NCC[C@@H](C(N)=O)NC1=O	7.1µM	nt	i	50µM	nt
Cc1cc(C)c(NC(=O)C(C)n2nc(-c3ccc(C)c(C)c3)ccc2=O)c(C)c1 (centres undefined)	i	i	nt	?	i
CCN1C(C(=O)c2ccccc2)=C(OC(=O)COc2ccc(OC)cc2)c2ccccc2S1(=O)=O	11.2µM	?	nt	?	i
O=C(O)c1ccccc1Nc1cccc(OCc2ccc3ccccc3n2)c1	11µM	?	?	45µM	i
COc1cccc(-c2nc(SC(C(C)=O)C(=O)N(C)C)c3c(=O)n(C)c(=O)n(C)c3n2)c1 (centres undefined)	i	i	nt	i	i
COc1ccc(OCc2cc(C(=O)N3CCC(OC)CC3)no2)c2ccccc12	?	?	nt	?	i
O=C(CSc1ncc(-c2ccccc2)[nH]1)Nc1ccccc1F	?	i	nt	?	i
SMILES	G9a block	JMJD2A Tudor inh	L3MBTL1 block	BAZ2B block	HP1b chromo inh
Cc1ccc(S(=O)(=O)N2CCOCC2)cc1C(=O)Nc1ccc(N2CCCCCC2)cc1	i[0.501 µM]	22µM	?	40µM	?
Cc1cccc(C)c1NC(=O)CSc1ncc2c(n1)-c1ccc(Cl)cc1N(Cc1ccccc1)S2(=O)=O	i	i	nt	i	i
C(=N\Nc1ccccn1)/c1c[nH]c2ccccc12	i	?	i	31.6µM	i
COC(=O)c1sccc1N/C=C(\C#N)S(=O)(=O)C(C)(C)C	i	79.4µM	i	i	i
CNC(=O)COc1ccc(S(=O)(=O)N2CCCC2)cc1	i	11µM	i	i	i
CSCc1ccc(C(=O)NC(C)c2cnn(-c3ccccn3)c2C)o1 (centres undefined)	35.5µM	i	nt	i	i
COc1ccc(N2CC(C(=O)Nc3ccc([N+](=O)[O-])cc3Br)CC2=O)cc1 (centres undefined)	?	i	nt	i	i
CCC(C)NC(=O)c1sc2nc3n(c(=O)c2c1C)CCC3 (centres undefined)	i	i	nt	i	i
COc1ccccc1C(=O)NCCNC(=O)c1ccco1	i	25.1µM	i	i	?
CN1CCC(=NNc2ccc(S(=O)(=O)N3CCOCC3)cc2[N+](=O)[O-])CC1	i	i	i	i	i
Cc1ccc(S(=O)(=O)c2ccc(C)cc2)cc1	i	i	nt	i	i
CCOC(=O)c1[nH]c(C)c(CCC(=O)Nc2ccc(N(CC)CC)cc2C)c1C	14µM	i	nt	i	i
CCN(CC)S(=O)(=O)c1ccc(N2CCc3ccccc3C2)nc1	40µM	i	nt	i	i
CC1(C)CC(=O)C(/C=N/n2cnc3ccccc3c2=O)=C(O)C1	i[2.33 µM]	40µM	nt	50µM	i
CCC(/C=C1\Sc2ccc(OC)cc2N1CCO)=C\c1sc2ccc(OC)cc2[n+]1CCO	11.2µM	22.4µM	?	12.6µM	39.8µM
O=C(NC(=S)N1CCN(C(c2ccccc2)c2ccccc2)CC1)c1ccc(S(=O)(=O)N2CCOCC2)cc1	i	i	i	i	i
O/N=C\c1cccn1-c1ccc(Br)cc1	?	79µM	nt	?	i
Cc1cccc(C)c1NC(=O)CN(C)C(=O)c1cccc(NS(=O)(=O)c2ccccc2)c1	i	i	i	i	i
CCC(=O)NC(c1cc(Cl)c2ccccc2c1O)C(C)C (centres undefined)	i[0.501 µM]	i	i	i	i
NCCSSCCN	22.4µM	i	nt	i	12.6µM
COc1ccc(CNC(=O)c2nc(Cn3nc(C)c(Br)c3C)no2)cc1OC	i	i	nt	i	i
COC(=O)C1=C(C)NC2=C(C(=O)c3ccccc32)C1c1cccc(OC)c1 (centres undefined)	50µM	i	nt	i	i
Cc1c(Cl)c([N+](=O)[O-])nn1CCCC(=O)N(Cc1ccccc1)Cc1ccccc1	i	i	i	i	i
CCN(CC)CC(C)CNC(=O)c1cc(-c2ccc(Br)s2)nc2ccccc12 (centres undefined)	?	i	nt	i	i
O=C(NCc1nc2ccccc2[nH]1)c1ccc(Cl)c(S(=O)(=O)N2CCCC2)c1	35µM	i	i	i	i
